Measured values from PubChem BioAssay AID1508602 (The Scripps Research Institute Molecular Screening Center, 2020).
Values joined by “and” are separate entries in the source; they are usually repeats but may differ in a detail not shown here. Equal entries are not always repeated. Out of some 650,000 compounds screened, about 6,800 (1%) were called active. Rule as the data show it: active = activation above about 4.9%; inactive = the rest. The entries come from a sample that favours actives as a whole. Some compounds were tested as several samples or in several runs, with calls that do not always agree.

Each compound was assayed against G-protein coupled receptor 151 (Homo sapiens) (UniProt Q8TDV0) (assay: activators of human GPR151, primary screen, cell-based, PathHunter beta-arrestin, luminescence (AID 1508602;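 also: 0% = median of compound wells and 100% = cells with positive control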)). Details: PathHunter beta-arrestin GPR151 cells, at 11.2 µM, stronger effect = higher value.
Sequence of G-protein coupled receptor 151 (Homo sapiens) (Q8TDV0 whole entry, looked up): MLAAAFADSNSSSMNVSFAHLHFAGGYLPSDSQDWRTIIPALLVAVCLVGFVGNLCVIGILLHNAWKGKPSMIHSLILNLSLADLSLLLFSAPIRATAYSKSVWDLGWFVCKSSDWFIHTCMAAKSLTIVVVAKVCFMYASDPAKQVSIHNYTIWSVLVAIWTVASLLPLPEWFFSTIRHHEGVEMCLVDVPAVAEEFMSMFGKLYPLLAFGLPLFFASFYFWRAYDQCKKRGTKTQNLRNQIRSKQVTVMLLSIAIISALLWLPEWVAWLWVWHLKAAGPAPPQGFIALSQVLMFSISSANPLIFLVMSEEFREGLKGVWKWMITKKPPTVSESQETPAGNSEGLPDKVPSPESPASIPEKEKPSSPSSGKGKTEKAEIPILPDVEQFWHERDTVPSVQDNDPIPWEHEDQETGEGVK
With `O=C(c1ccc(Cl)cc1)N1N=C(c2ccccc2)CC1c1ccc(Cl)cc1` (configuration not stated) the activation was 0.747% (inactive). For `Cn1cnnc1Sc1nc2c(c(=O)n(C)c(=O)n2C)n1Cc1ccc(F)cc1`, the activation was -1.79% (inactive). In the case of `Cc1ccc(-c2nnc(NCc3ccccc3)c3ccccc23)cc1S(=O)(=O)N1CCOCC1`, the activation is reported as -0.185% (inactive). In the case of `CC1(C)CC(=O)c2cc(C(=O)Nc3cccc(F)c3)c(=O)n(-c3ccccc3)c2C1`, the activation is reported as 0.451% (inactive). With `Cc1[nH]c2ccccc2c1/C=N/NC(=O)/C(=C/c1ccccc1O)NC(=O)c1ccccc1` the activation was -5.34% (inactive). `CCOC(=O)c1c(NC(=O)Nc2cccc(Cl)c2)sc2c1CCCC2` was tested, and the activation was 0.0535% (inactive). `OCCC1CN(Cc2cccc(F)c2)CCN1C1CCCC1` (configuration not stated) was tested, and the activation was 1% (inactive). With `COC(=O)c1c(OCc2cccnc2)cc(=O)n2c1CCN(C(C)CSC)CC2` (configuration not stated) the activation was 0.107% (inactive). For `CCOc1ccc(C(=O)Nc2ccc3c4c(cccc24)CC3)cc1`, the activation was 0.563% (inactive). For `O=C1OC(c2ccc(Br)cc2)=N/C1=C\c1cc(Br)cs1`, the activation was -0.409% (inactive). `COc1cccc(CC2(CCC(=O)NC3CCOC(C)(C)C3)CCC(=O)N2)c1` (configuration not stated) was tested, and the activation was 1.54% (inactive). In the case of `CCOc1ccccc1OCCCNCc1ccccc1`, the activation is reported as 0.0114% (inactive). For `COc1ccc2nc(/C(C#N)=C\c3cc4c(cc3OC)OCO4)[nH]c2c1`, the activation was 5.68% (active). For `Cc1cc(=O)[nH]c(SCC(=O)Nc2ccc(C(N)=O)cc2)n1`, the activation was -0.979% (inactive). For `CCC(CC)NCc1cc(OC)c(OC)cc1Br`, the activation was 0.484% (inactive). With `N#Cc1c(-c2ccc(F)cc2)cc(-c2ccccc2)nc1SCCOc1ccccc1` the activation was -0.0587% (inactive). In the case of `O=C(CCc1nnc(Cc2cccc(C(F)(F)F)c2)o1)N1CCSCC1`, the activation is reported as -0.806% (inactive). `CC(C(=O)O)c1ccc(NC(=O)OC(C)(C)C)cc1` (configuration not stated) was tested, and the activation was -1.31% (inactive). With `N#CCCCSc1nnc(-c2ccc(C#N)cc2)o1` the activation was -0.162% (inactive). In the case of `CCN(CC)c1nc(Nc2ccccc2)nc(Nc2ccccc2)n1`, the activation is reported as 6.59% (active). In the case of `Cc1ccc(-c2noc(CNC(=O)c3cccc4ccccc34)n2)cc1`, the activation is reported as 1.49% (inactive). For `FC(F)Oc1ccccc1C1C=C(c2ccc(Cl)cc2)Nc2nnnn21` (configuration not stated), the activation was -0.0148% (inactive). In the case of `CC(C)NC(=O)c1sc(=S)n2c1[nH]c(=O)c1ccc(C(=O)NCCN(C)C)cc12`, the activation is reported as 1.68% (inactive). With `O=C(c1ccccc1)N1CCN(c2nc3ccccc3o2)CC1` the activation was 0.594% (inactive). In the case of `O=C(CC12CC3CC(CC(C3)C1)C2)Nc1ccc2c(c1)COC2=O`, the activation is reported as -1.36% (inactive) and 1.16% (inactive). In the case of `Cc1cc(C)c(/C=C2\C(=O)Nc3ccccc32)[nH]1`, the activation is reported as -2.18% (inactive) and 5.18% (active). With `COc1ccccc1CNC(=O)C1CCN(Cc2nc(-c3ccccc3C)oc2C)CC1` the activation was -0.157% (inactive). In the case of `N#CCCn1c2ccc(Cl)cc2c2cc(Cl)ccc21`, the activation is reported as 2.4% (inactive). For `CCOC(=O)c1ccc(NC(=O)c2nn(Cc3ccccc3)c(=O)c3ccccc23)cc1`, the activation was -0.0773% (inactive). With `C/C(=N\NC(=O)CCC(=O)N/N=C(\C)c1ccc(Cl)cc1)c1ccc(Cl)cc1` the activation was 0.378% (inactive). `CCCOC1(C(F)(F)F)NC(=O)N(c2ccc(C(C)C)cc2)C1=O` (configuration not stated) was tested, and the activation was 10.8% (active). In the case of `COc1cc(C(C)=Nc2c(C)n(C)n(-c3ccccc3)c2=O)cc(O)c1OC`, the activation is reported as 5.37% (active). With `O=C1N[C@@H](COCc2ccccc2)C(=O)N2C[C@@H](NCc3ccsc3)C[C@@H]12` the activation was 1.22% (inactive). In the case of `COC(=O)c1c(-c2ccccc2)csc1NC(=O)c1ccc(OC)c([N+](=O)[O-])c1`, the activation is reported as 6.64% (active). In the case of `COc1ccc(CN2CCOc3ccc(C(C)(O)CN(C)C)cc3C2)c(Cl)c1OC` (configuration not stated), the activation is reported as -0.16% (inactive). For `Cc1nn(-c2ccccc2)c(C)c1/C=N/n1c(=S)[nH]nc(C)c1=O`, the activation was -0.643% (inactive). `CCCCCC(=O)N/N=C(\C)c1ccc(O)cc1` was tested, and the activation was -1.26% (inactive). In the case of `COc1cccc(C(=O)NC(=S)Nc2ccc(OC)cc2OC)c1`, the activation is reported as 10.4% (active). `O=c1cc(-c2cc3cc(Cl)ccc3oc2=O)c2ccc(O)cc2o1` was tested, and the activation was -0.104% (inactive). In the case of `O=C(c1ccccc1)N1CCCCC(Sc2ncnc3sc4c(c23)CCCC4)C1=O` (configuration not stated), the activation is reported as 5.26% (active). With `O=CN1CCN(CCC(=O)Nc2ccccc2)CC1` the activation was 5.13% (active). `Cc1ccc(S(=O)(=O)N2CC3CC3C2C(=O)Nc2ccc(F)cc2)cc1` (configuration not stated) was tested, and the activation was 0.0458% (inactive). For `CSc1nnc2n(/N=C/c3ccc(F)cc3)cnn12`, the activation was -3.69% (inactive). `c1ccc(-c2ccc(OCCCNCCN3CCOCC3)cc2)cc1` was tested, and the activation was 7.78% (active). With `Cc1ccc(-n2[nH]c(C)c(C=Nc3ccc(N=Cc4c(C)[nH]n(-c5ccc(C)c(C)c5)c4=O)cc3)c2=O)cc1C` the activation was 1.34% (inactive). With `CC(=O)OCc1cn(-c2nonc2N)nn1` the activation was 2.37% (inactive). With `Cc1c2cnn(CC(=O)NCC(C)c3ccccc3)c(=O)c2c(C)n1Cc1ccccc1` (configuration not stated) the activation was -0.872% (inactive). With `CC1=NOC(=O)/C1=C/c1ccc(-c2cc(C)c(C)cc2[N+](=O)[O-])o1` the activation was 0.0267% (inactive). With `CCCc1nnc(NC(=O)C(C)Oc2ccccc2)s1` (configuration not stated) the activation was 0.536% (inactive). In the case of `c1ccc2c(c1)CCC2Nc1nncc(-c2ccc3c(c2)OCO3)n1` (configuration not stated), the activation is reported as 0.54% (inactive). `COc1ccc(-c2c(C)oc3cc(OC)ccc3c2=O)cc1` was tested, and the activation was 0.167% (inactive). With `Cc1cc(NC(=O)CSc2nc(=O)cc(N)n2-c2ccc(F)cc2)no1` the activation was -0.189% (inactive). `COC(=O)C(C)CN1CCN(Cc2ccc3c(c2)OCO3)CC1` (configuration not stated) was tested, and the activation was -1.4% (inactive). In the case of `CC(=O)OCC#CCSc1nc2ccccc2o1`, the activation is reported as -0.909% (inactive). In the case of `Cc1cnc(CNC(=O)c2ccc3cncc(-c4cc5ccccc5o4)c3n2)cn1`, the activation is reported as -1.58% (inactive). In the case of `Cc1ccc(Cn2c(=S)[nH]c3ccc(Cl)cc3c2=O)cc1`, the activation is reported as 0.529% (inactive). With `N#Cc1c(SCC(=O)Nc2ccc(Br)cc2)nsc1SCC(=O)Nc1ccc(Br)cc1` the activation was -0.245% (inactive).
